This is a sample that favours compounds with a hit; in the whole collection about 3.7% have one here.
NLRP3 yeast inh = NALP3 inflammasome inhibitors in reconstituted yeast, primary screen, luminescence, uHTS. Yeast reconstituted NLRP3/ASC/caspase-1, beta-gal luminescence, 24 h. inhibition, % at 10 µM. actives 0.39% (n = 330,000). AID 2825, 2010;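 active = inhibition of 50% or more; inactive = inhibition below 50%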;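 also: plate controls were induced DMSO wells for no effect and uninduced yeast grown without galactose for full effect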
TIM10 inh = growth inhibitors of isogenic TIM10 control yeast, primary screen, counter-screen for tim10-1 yeast inhibitor project, luminescence, uHTS; actives 1.4% (n = 330,000); S. cerevisiae TIM10 strain growth, BacTiter-Glo luminescence, 24 h; AID 463195, 2010; inhibition, % at 10 µM;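 active = inhibition of 40% or more at the single tested concentration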;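 also: wild-type TIM10 isogenic control strain grown at permissive 25 °C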
tim10-1 inh = growth inhibitors of tim10-1 mutant yeast, primary screen, luminescence, uHTS; inhibition, % at 20 µM; AID 463190, 2010; actives 2.2% (n = 330,000); S. cerevisiae tim10-1 ts strain growth, BacTiter-Glo, 24 h;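 active = inhibition of at least 40%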;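 also: mutant grown at 25 °C; 0% = DMSO wells with yeast and 100% = wells holding no yeast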
PfHsp90 yeast 2 = growth inhibition of PfHsp90-expressing yeast, primary screen, antimalarial PfHsp90 inhibitor project, S. cerevisiae, BacTiter-Glo luminescence, single point, set 2. BacTiter-Glo ATP, 48 h; yeast lacking PDR1 and PDR3 efflux regulators. actives 0.32% (n = 310,000). inhibition, % at 9.4 µM;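 active = every replicate shows inhibition above about 80%, whatever the replicate mean, limit read from the data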;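 also: 0% = DMSO neutral controls and 100% = 20 µM radicicol positive controls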
tim23-1 inh = growth inhibitors of tim23-1 mutant yeast, primary screen, luminescence, uHTS | actives 1.3% (n = 330,000) | inhibition, % at 20 µM | S. cerevisiae tim23-1 growth, BacTiter-Glo luminescence, 24 h;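 active = growth inhibition of the mutant yeast at or above 50%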;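 also: temperature-sensitive mutant grown at 25 °C; plate controls were DMSO-treated mutant yeast for no effect and medium wells lacking yeast for full effect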
The depositor's hits bear a star; . = no result shown.

SMILES | NLRP3 yeast inh | TIM10 inh | tim10-1 inh | PfHsp90 yeast 2 | tim23-1 inh
Cc1c(C(=O)Nc2ccccc2F)cnn1-c1ccccc1 | 47 | 6 | -3 | 10 | 12
CC1CN(C(=O)COC(=O)c2ccc(F)cc2Cl)CC(C)O1 (stereo not given) | 0 | -4 | 10 | 8 | 6
O=C(COc1ccc(Cl)cc1)NC1=NN(c2ccccc2)C(=O)C1 | 28 | 6 | 23 | 125* | 23
COc1ccc(-c2cc3ccccc3[nH]2)cc1 | 14 | -3 | 7 | 1 | 8
CCOc1ccccc1-c1c2cc(O)c(=O)cc-2oc2cc(O)c(O)cc12 | . | . | . | 93* | .
Oc1cc(-c2ccc(N3CCCCC3)nc2)cc2cccnc12 | 25 | 0 | 1 | 111* | 34
COc1ccc(C(=O)/C=C2\C(=O)Nc3ccc(Br)cc32)cc1 | . | . | . | 144* | .
CCN(CC)c1ccc(/C=C2/SC(=O)N(C(C)C)C2=O)o1 | . | . | . | 86* | .
CC1=C(C(=O)OCc2ccccc2)C(/C=C/c2ccccc2)NC(=S)N1 (stereo not given) | 26 | 35 | -4 | 85* | 36
CCOC(=O)C1=C(C)NC(C)=C(C(=O)OC)C1c1cccc(Cl)c1Cl (stereo not given) | 8 | 17 | 35 | 5 | 49
CC(NC(=O)c1cn(C)c2ccc(S(=O)(=O)N3CCCC3)cc2c1=O)c1ccccc1 (stereo not given) | 6 | 8 | 5 | 3 | -4
OC(COC(c1ccc(F)cc1)c1ccc(F)cc1)CN1CCCC1 (stereo not given) | 8 | 4 | 21 | 10 | 11
CC(=O)c1cc(Cl)ccc1OC(=O)c1ccco1 | 1 | 2 | 1 | 7 | 5
C(=NN=C1c2ccccc2-c2ccccc21)c1c[nH]c2ccccc12 | . | . | . | 131* | .
COc1ccc(N2CCN(c3c(S(=O)(=O)c4ccccc4)cnc4ccc(OC)cc34)CC2)cc1 | 17 | -56 | -23 | 104* | -2
Cc1cc(NC(c2ccc(Cl)cc2)c2ccc3cccnc3c2O)no1 (stereo not given) | 10 | 17 | 18 | 101* | 44
O=C(NN1C(=O)/C(=C/c2ccc(O)c([N+](=O)[O-])c2)SC1=S)c1ccccc1Cl | 42 | -74 | -14 | 104* | 1
CN(C)/C=C/C(=O)/C=C/c1cn(-c2ncc(C(F)(F)F)cc2Cl)c2ccccc12 | 8 | 11 | 35 | 121* | 47
O=C1C=CC(=O)N1c1ccc(OC(F)F)cc1 | . | . | . | 127* | .
O=[N+]([O-])c1cc(Cl)c(O)c2ncccc12 | 22 | -7 | -16 | 98* | -13
COc1ccc(CCN2C(=O)C=CC2=O)cc1OC | . | . | . | 104* | .
Cc1ccc(N2C(=O)C3C4C=CC(CNC(=S)Nc5ccc(Cl)cc5)(O4)C3C2=O)cc1 (stereo not given) | 19 | 31 | 35 | 105* | 15
CCn1c(CNc2ccc(Cl)cc2)nnc1SCc1ccc(C)cc1 | 7 | -5 | -3 | 81* | -5
Cc1ccc(/C=C/C(=O)c2ccccc(=O)c2O)cc1C | . | . | . | 97* | .
Cc1ccc(N2C(=O)CC(Sc3nc(C)cc(C)n3)C2=O)cc1 (stereo not given) | 21 | -5 | 3 | 3 | 11
SMILES | NLRP3 yeast inh | TIM10 inh | tim10-1 inh | PfHsp90 yeast 2 | tim23-1 inh
Cc1ccc(S(=O)(=O)N2CCCCC2)cc1NC(=O)c1cc(F)c(F)c(F)c1F | 8 | 6 | 22 | -20 | 18
CNC(CC(=O)c1ccc([N+](=O)[O-])cc1)C(Cl)(Cl)Cl (stereo not given) | . | . | . | 109* | .
O=[N+]([O-])c1ccc(Sc2cccc[n+]2[O-])c2nonc12 | . | . | . | 97* | .
COc1ccc(Nc2cnn(-c3nc4ccccc4s3)c(=O)c2Cl)cc1 | . | . | . | 96* | .
Cc1cc(/C=C2\SC(=S)NC2=O)c(C)n1-c1ccc(O)cc1 | 16 | 16 | 11 | 97* | 36
Cc1c(OCC(=O)C(C)(C)C)ccc2c(-c3ccccc3)cc(=O)oc12 | 31 | -108 | -28 | 96* | 2
CC1CCc2nn(CC(=O)NC3CCCC(C)C3C)cc2C1 (stereo not given) | 19 | 5 | 12 | -1 | 11
O=S(=O)(NC1CC2CCC1C2)c1ccc(Br)cc1 (stereo not given) | 43 | -125 | 10 | 108* | 23
S=c1nc[nH]c2c1cnn2-c1ccccc1 | 25 | -9 | 7 | 11 | 23
CCCOC(=O)c1ccc(Oc2cn[nH]c2-c2ccc(OC)cc2O)cc1 | 20 | 32 | -4 | 106* | -2
CCCCNc1c(-c2ccc(SC(C)CC)cc2)nc2cnccn12 (stereo not given) | 41 | -21 | -22 | 107* | 36
C(=N\Nc1nc2ccccc2s1)/c1ccco1 | 15 | 8 | 16 | 2 | 42
O=C(N/N=C/c1cc(Cl)c(O)c(Cl)c1)c1cc2c(ccc3ccccc32)o1 | -27 | -14 | 33 | 95* | 47
COCCCn1c(=O)/c(=C\c2ccc(OC(F)F)c(OC)c2)s/c1=C(/C#N)C(=O)NCCOC | -17 | -8 | 7 | -4 | -30
COc1ccc(C)cc1NC(=O)CNc1ccccc1CN(C)C1CCCCC1 | 11 | -7 | 16 | 2 | 14
O=C(CCCNC(=O)c1ccc(Cl)cc1)OCc1cccc(Br)c1 | 25 | -17 | -10 | 113* | 20
COc1ccc(OC)c(Nc2nc(N(C)c3ccccc3)nc(N)c2[N+](=O)[O-])c1 | 17 | 22 | 31 | 22 | 30
COc1ccc(OC)c(NC(=O)c2ccno2)c1 | 6 | -1 | 12 | 3 | 10
COc1ccccc1N/C=C/c1onc(C)c1[N+](=O)[O-] | 33 | 23 | 22 | 0 | 12
Cc1ccc(N2C(=O)C3C4C=CC(CNC(=S)Nc5ccc(F)cc5)(O4)C3C2=O)cc1 (stereo not given) | 12 | 19 | 31 | 103* | 23
O=c1oc2ccccc2c(O)c1Cc1cc(Cl)c2cccnc2c1O | 3 | 5 | 19 | 90* | 8
COCCN(C(=O)c1ccc(-c2ccc([N+](=O)[O-])cc2)o1)c1c(N)n(CC(C)C)c(=O)[nH]c1=O | 13 | 0 | 4 | -7 | 2
CC(=O)NC(c1ccc(Cl)cc1)c1ccc2cccnc2c1O (stereo not given) | . | . | . | 114* | .
CCN1CCCC1CN(Cc1cc2ccc(C)cc2[nH]c1=O)C(=S)Nc1ccc(F)cc1 (stereo not given) | 15 | 11 | 16 | 94* | 42
COc1cc(C=NO)nc(-c2ccccn2)c1 | . | . | . | 98* | .
COc1ccccc1OCCSc1nc(C)c(Cc2ccccc2)c(=O)[nH]1 | -10 | -6 | 3 | . | 1
c1ccc(-c2ccc(C(c3ccccc3)n3ccnc3)cc2)cc1 (stereo not given) | . | . | . | 105* | .

Screening results (PubChem BioAssay)
